# Reference: PubChem BioAssay (NCI)
# The panel holds about 83,000 compounds, 20% with a hit somewhere; the sample as a whole holds those more often.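 Testing used 96-well plates and a 48-hour single-concentration exposure. Example: -40 means 40% of the starting cells died.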 Activity calls are given as the source filed them. How the source made its calls: active means growth percent below 10; inactive means the rest.
# Tested on: T-47D breast
# Experiment: NCI-60 one-dose screen, 48 h (100 = growth as untreated, 0 = no growth, -100 = all killed)
# Conditions: 10 µM unless noted
row,SMILES,growth
1,CCCCCCOc1ccc(/C=N/Nc2cc(C)nc3ccc(Br)cc23)cc1,-11% (active)
2,COc1ccc(CC(C)=C(c2ccc(OCCN(C)C)cc2)c2ccc(OCCN(C)C)cc2)cc1,84.5% (inactive)
3,CC(=O)NCCCS(=O)(=O)O,102% (inactive)

# Tested on: BT-549 breast
# Experiment: as above
# Conditions: 10 µM unless noted
row,SMILES,growth
1,COc1cccc(/C=C2\COc3ccc(-c4ccccc4)cc3C2=O)c1,13.1% (inactive)
2,O=C1Nc2ccccc2/C1=C\c1cccc(/C=C2/C(=O)Nc3ccccc32)n1,-86.4% (active)
3,COc1ccc(C(=O)c2cc3c(N)c(C(=O)Nc4ccc(Br)cc4)sc3nc2C)cc1,78.2% (inactive)
4,O=S(=O)(O)c1cc(O)c2c(N=Nc3ccc(Nc4ccccc4)c4c(S(=O)(=O)O)cccc34)cc(S(=O)(=O)O)cc2c1,100% (inactive)
5,NC(=S)N/N=C(\c1ccc(Cl)cc1)C1CC1,114% (inactive)
6,CCNNC(=O)[C@@H]1[C@H](c2cc(OC)c(OC)c(OC)c2)c2cc3c(cc2[C@H](O)[C@H]1CO)OCO3,-27.2% (active)
7,COc1cc2nc(-c3ccc(C(F)(F)F)cc3)cc(OCCN3CCCC3)c2cc1OC,70.4% (inactive)
8,Clc1ccc2c(c1)c(-c1ccccc1)nc1nncn12,99.8% (inactive)
9,O=S(=O)(c1ccc(N/N=C\c2ccccc2)cc1)c1ccc(N/N=C/c2ccccc2)cc1,105% (inactive)
10,CN1C(=O)N(C)[C@H]2NC(NN)=N[C@H]21,101% (inactive)
11,COc1ccc(C(O)c2cc3c(N)c(C(=O)Nc4ccccc4)sc3nc2C)cc1 (stereo unspecified),31.6% (inactive)
12,COc1cc(C2CC(c3cccc(Nc4ccncc4)c3)=NN2c2cc(Cl)cc(Cl)c2)cc(OC)c1OC (stereo unspecified),104% (inactive)
13,Cc1cccc(Oc2ccc(Nc3ncnc4ccc(NC(=O)CN(C)C)cc34)cc2Cl)c1,72.9% (inactive)
14,O=C(CN1CCOCC1)Nc1ccc2ncnc(Nc3ccc(Oc4cccc(F)c4)c(Cl)c3)c2c1,86.2% (inactive)
15,Cc1cccc(Oc2ccc(Nc3ncnc4ccc(NC(=O)CNCCO)cc34)cc2Cl)c1,73.4% (inactive)
16,COc1cc(/C=C2\C(=O)N(Cc3ccc(Cl)cc3)c3ccccc32)cc(OC)c1OC,9.56% (active)
17,Cc1ccc(O)c(C(=O)O)c1,111% (inactive)
18,Cc1nccc2c3ccc(OCc4cn(-c5ccc(Cl)cc5)nn4)cc3n(CCCc3ccccc3)c12,31.8% (inactive)
19,O=[N+]([O-])c1cccc(-c2nc(-c3ccc(Cl)cc3Cl)cn2-c2ccccc2)c1,176% (inactive)

row,SMILES,growth
1,CC(C)CCSc1nc(NNC(N)=O)c(C#N)c(-c2ccccc2)n1,46.7% (inactive)
2,O=C1C(=O)c2c(nc3ncccn23)-c2ccccc21,-94% (active)
3,Cc1c2c(cc[n+]1Cc1ccc(F)cc1)c1ccc(OCc3cccc(F)c3)cc1n2Cc1cccc(F)c1,-88.3% (active)
4,CCOC(=O)C1=C(C)NC(C)=C(C(=O)OCC)C1c1cc(Br)c(O)c(OC)c1,15.3% (inactive)
5,COc1cc(C(=O)c2cnc(-c3ccc4cc[nH]c4c3)[nH]2)cc(OC)c1OC,42.9% (inactive)
6,O=c1[nH]nc(-c2ccc(Br)cc2)cc1Cc1ccc(O)cc1,95.8% (inactive)
7,S=c1[nH]cccc1-c1nnc2n1Nc1nc3ccccc3cc1CS2,100% (inactive)
8,COc1cccc(CCC(=O)c2cc3c(N)c(C(=O)Nc4cccc(Cl)c4C)sc3nc2C)c1,50.6% (inactive)
9,O=C1Nc2cc(-c3ccncc3)ccc2/C1=C/c1ccc[nH]1,24.4% (inactive)
10,COc1ccc(-c2nn(Cc3ccccc3)c3c2-c2oncc2CC3)cc1OC,92.7% (inactive)
11,CN1CCN(CC#CCNC(=O)[C@]23CCC(C)(C)C[C@H]2C2=CC[C@@H]4[C@@]5(C)Cc6c([nH]c7ccccc67)C(C)(C)[C@@H]5CC[C@@]4(C)[C@]2(C)CC3)CC1,101% (inactive)
12,NC(=O)c1cccc(-n2ccc3cc(NC(=O)Nc4cc(C(F)(F)F)cc(C(F)(F)F)c4)ccc32)n1,74.4% (inactive)
13,COc1cc(C(=O)/C=C/c2c(C)n([O-])c3ccc(Cl)cc3[n+]2=O)cc(OC)c1OC,64.7% (inactive)
14,O=C(CNCCO)Nc1ccc2ncnc(Nc3ccc(OCc4cccc(F)c4)c(Cl)c3)c2c1,80.5% (inactive)
15,CC[C@@]12C=CCN3CC[C@]4(c5cc(NC(=O)COc6cc(OCC(=O)Nc7cc8c(cc7OC)N(C)[C@H]7[C@@](O)(C(=O)OC)[C@H](OC(C)=O)[C@]9(CC)C=CCN%10CC[C@]87[C@@H]%109)cc7oc(-c8ccccc8)cc(=O)c67)c(OC)cc5N(C)[C@@H]4[C@](O)(C(=O)OC)[C@H]1OC(C)=O)[C@H]32,61.4% (inactive)
16,Cc1cc2nc(-c3ccccc3)c(-c3ccccc3)nc2cc1C,97.5% (inactive)
17,CCCCCCOc1ccc(/C=N/Nc2cc(C)nc3ccc(Br)cc23)cc1,106% (inactive)
18,COc1ccc(CC(C)=C(c2ccc(OCCN(C)C)cc2)c2ccc(OCCN(C)C)cc2)cc1,78.3% (inactive)
19,CC(=O)NCCCS(=O)(=O)O,110% (inactive)
